In PubChem BioAssay (Tox21):
Records with an inconclusive call do not appear. A number with no mark means an inactive call. Activity calls are given as the source filed them. Calls follow the shape of the dose curve; as a rule, active = well fitted cell-killing curve with a large enough effect in the repeat runs; inconclusive = weak or mixed curves, or effect the other way; inactive = no such curve, though single readings can be large or run the other way.

Experiment: qHTS assay to identify small molecule agonists of the vitamin D receptor (VDR) signaling pathway - cell viability counter screen (AID 743224)
Conditions: VDR-bla HEK293T viability, CellTiter-Glo luminescence, 16 h; series mostly up to 62.6 µM; activity change, negative = cytotoxicity: at the top concentration
Outline: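 VDR-bla cells, 4 h after plating, exposed to compounds for 16 h at 37C; viability then read in the same wells as CellTiter-Glo luminescence after 30 min at room temperature, following the bla FRET read.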
% is scaled to controls: 0 for no effect and ±100 for the full control effect; potency is read from the fitted curve at half-maximal effect.
Also: nearly all actives have a fitted effect of over 50% in size.

SMILES | Potency | activity change, negative = cytotoxicity
Cc1cc(C2CCCCC2)n(O)c(=O)c1 | 18.8 µM (active) | 
COc1cccc2c1C(=O)c1c(O)c3c(c(O)c1C2=O)C[C@@](O)(C(=O)CO)C[C@@H]3O[C@H]1C[C@H](N)[C@H](O[C@@H]2CCCCO2)[C@H](C)O1 |  | -24.6%
CNc1ccc(O)cc1 | 38.8 µM (active) | 
CCN1/C(=C/C=C/c2sc3ccccc3[n+]2CC)Sc2ccccc21 | 4.61 µM (active) | 
COc1cc(-c2nc(NC(=O)c3cc4cc(C)cc(C)c4n3CC(=O)O)sc2CCC2CCCCC2)c(OC)cc1Cl | 10 µM (active) | 
N#CSc1ccc(N)c([N+](=O)[O-])c1 | 55.3 µM (active) | 
CCC(C)Nc1ccc(NC(C)CC)cc1 (stereo not drawn) | 17.7 µM (active) | 
C=CC(=O)OCCn1c(=O)n(CCOC(=O)C=C)c(=O)n(CCOC(=O)C=C)c1=O | 49 µM (active) | 
CCCCCCCCS(=O)C(C)Cc1ccc2c(c1)OCO2 (stereo not drawn) | 50 µM (active) | 
CCCC(=O)OC[C@@H](OC(=O)CCC)[C@@H](OC(=O)CCC)[C@H](Cn1c2nc(=O)[nH]c(=O)c-2nc2cc(C)c(C)cc21)OC(=O)CCC |  | -1.42%
Oc1ccc2cc(SSc3ccc4cc(O)ccc4c3)ccc2c1 | inactive | 
Oc1ccc(C2(c3ccc(O)cc3)CC3CC2C2CCCC32)cc1 (stereo not drawn) | 23.6 µM (active) | 
CCCCCCCCCCCCCCCC(=O)OC[C@H](O)[C@H]1OC(=O)C(O)=C1O | 34.7 µM (active) | 
O=C1C=CC(=O)N1 | 12.6 µM (active) | 
Cc1ccc(O)c2ncccc12 | 0.944 µM (active) | 
Clc1ccc2nsnc2c1NC1=NCCN1 |  | -1.7%
O=Cc1cc(O)ccc1Br |  | -3.16% [at 81.1 µM]
Nc1cc(C(F)(F)F)ccc1S |  | -13.1%
CN(C)c1ccc(SC#N)cc1 |  | -14.5%
CN(C)C(=O)C1(N2CCCCC2)CCN(CC[C@@]2(c3ccc(Cl)c(Cl)c3)CN(C(=O)c3ccccc3)CCO2)CC1 | 20.4 µM (active) | 
CSc1cnc(C)cn1 |  | 2.21% [at 81.1 µM]

Experiment: qHTS assay to identify small molecule antagonists of the vitamin D receptor (VDR) signaling pathway - cell viability counter screen (AID 743225)
Conditions: VDR-bla HEK293T viability, CellTiter-Glo luminescence, 16 h; series mostly up to 61 µM; viability change, negative = cytotoxic: at the top concentration
Outline: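 Cytotoxicity counter screen read by CellTiter-Glo luminescence (30 min, room temperature) in the same wells as the VDR-bla antagonist readout. HEK 293T VDR-UAS-bla cells had 16 h at 37C with compound and 3 nM (final) 1-alpha,25-dihydroxyvitamin D3, then 2 h with FRET substrate.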

SMILES | viability change, negative = cytotoxic | Potency
COc1cccc2c1C(=O)c1c(O)c3c(c(O)c1C2=O)C[C@@](O)(C(=O)CO)C[C@@H]3O[C@H]1C[C@H](N)[C@H](O[C@@H]2CCCCO2)[C@H](C)O1 | -28.5% | 
CCN1/C(=C/C=C/c2sc3ccccc3[n+]2CC)Sc2ccccc21 | -12.2% [at 28.5 µM] | 
CCOC(=O)c1nc(C(Cl)(Cl)Cl)n(-c2ccc(Cl)cc2Cl)n1 |  | 49 µM (active)
CC(=O)N1CCN(c2ccc(OC[C@H]3CO[C@](Cn4ccnc4)(c4ccc(Cl)cc4Cl)O3)cc2)CC1 |  | 38.9 µM (active)
COc1cc(-c2nc(NC(=O)c3cc4cc(C)cc(C)c4n3CC(=O)O)sc2CCC2CCCCC2)c(OC)cc1Cl |  | 10 µM (active)
C[C@H](CCC(=O)O)[C@H]1CC[C@H]2[C@@H]3CC[C@@H]4C[C@H](O)CC[C@]4(C)[C@H]3CC[C@]12C | -4.28% | 
CCC(C)Nc1ccc(NC(C)CC)cc1 (stereo not drawn) |  | 8.88 µM (active)
C=CC(=O)OCCn1c(=O)n(CCOC(=O)C=C)c(=O)n(CCOC(=O)C=C)c1=O |  | 43.6 µM (active)
CCCCCCCCS(=O)C(C)Cc1ccc2c(c1)OCO2 (stereo not drawn) |  | 44.5 µM (active)
Cc1c(C)c2c(c(C)c1OC(=O)CCC(=O)O)CC[C@@](C)(CCC[C@H](C)CCC[C@H](C)CCCC(C)C)O2 | 10% [at 78.8 µM] | 
CCCC(=O)OC[C@@H](OC(=O)CCC)[C@@H](OC(=O)CCC)[C@H](Cn1c2nc(=O)[nH]c(=O)c-2nc2cc(C)c(C)cc21)OC(=O)CCC | 4.18% | 
Oc1ccc(C2(c3ccc(O)cc3)CC3CC2C2CCCC32)cc1 (stereo not drawn) |  | 33.3 µM (active)
CCCCCCCCCCCCCCCC(=O)OC[C@H](O)[C@H]1OC(=O)C(O)=C1O | -29.6% | 
O=C1C=CC(=O)N1 |  | 35.6 µM (active)
O=C(Oc1cccc2cccnc12)c1ccccc1 | -5.07% | 
O=[N+]([O-])c1cc(Cl)c(Cl)c(Cl)c1Cl | 10.5% | 
Clc1ccc2nsnc2c1NC1=NCCN1 | 2.18% | 
O=Cc1cc(O)ccc1Br | 3.97% [at 78.8 µM] | 
Nc1cc(C(F)(F)F)ccc1S | 0.952% | 
C/C(=C(/OCCOc1ccc(Cl)cc1)c1ccc(Cl)cc1Cl)n1ccnc1 | -17.9% | 
CN(C)C(=O)C1(N2CCCCC2)CCN(CC[C@@]2(c3ccc(Cl)c(Cl)c3)CN(C(=O)c3ccccc3)CCO2)CC1 |  | 22.9 µM (active)
CSc1cnc(C)cn1 | 1.8% [at 78.8 µM] | 
